From PubChem BioAssay
D1 antagonist – antagonists of human D1 dopamine receptor; HEK293 TREx D1 cells, calcium flux, dopamine EC80; active compounds read low; activity change, negative = inhibition, % at 10 µM; P21728; hit rate 3.2% among 360,000; in the data active = activity change below about -30%
Target sequence (P21728 whole entry, looked up): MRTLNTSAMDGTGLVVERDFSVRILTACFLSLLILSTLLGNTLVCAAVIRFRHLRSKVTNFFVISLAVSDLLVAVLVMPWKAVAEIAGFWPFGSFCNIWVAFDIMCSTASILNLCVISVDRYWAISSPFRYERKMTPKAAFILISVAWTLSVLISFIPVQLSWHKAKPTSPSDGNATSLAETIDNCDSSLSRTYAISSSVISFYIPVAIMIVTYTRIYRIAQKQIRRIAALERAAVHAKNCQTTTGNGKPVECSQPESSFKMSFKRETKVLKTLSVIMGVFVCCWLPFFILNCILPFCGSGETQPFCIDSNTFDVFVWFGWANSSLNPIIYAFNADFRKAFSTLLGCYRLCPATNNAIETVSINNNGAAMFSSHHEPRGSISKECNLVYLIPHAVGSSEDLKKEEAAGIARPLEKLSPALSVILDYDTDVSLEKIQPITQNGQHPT
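Tetracycline-induced HEK293 Trex D1 cells, force-coupled to calcium, dye-loaded; compounds added and read 180 s, then EC80 dopamine added and calcium flux tracked kinetically another 180 s.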
D3 ag – D3 dopamine receptor (human) agonism | P35462 | D3R DiscoveRx beta-arrestin cells, luminescence, 90 min | max activation, % | hit rate 0.58% among 410,000 | AID 652048; in the data active = max activation above about 30%
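Cells at 1500/well, incubated overnight, then treated with pinned compounds (dopamine as control) for 90 min at 37 degrees C. DiscoveRx reagent added for 30 - 60 minutes at room temperature; luminescence read.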
DRD3 antagonist – D3 dopamine receptor (human) antagonism; P35462; D3R cells, DiscoveRx beta-arrestin luminescence, antagonist mode; active compounds read low; max response, negative = inhibition, %; hit rate 2.5% among 360,000; in the data active = max response below about -50%; inconclusive = no clear call, values can overlap the other calls
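Cells plated overnight at 1500 cells/well, then exposed to library compounds with dopamine controls for 90 minutes at 37 degrees C. DiscoveRx reagent added for 30–60 minutes at room temperature; luminescence read, quantitative HTS format.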
D1 ag – agonists of human D1 dopamine receptor | P21728 | HEK293 T-REx D1 cells, calcium flux, agonist mode | activation, % at 2 µM | hit rate 1% among 360,000 | AID 504660; in the data active = activation above about 30%
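Tetracycline-induced HEK293 TREx D1 cells, force-coupled to calcium signalling, were dye-loaded with a no-wash calcium kit. Compound was pin-added after a 10 s baseline. Fluorescence was read kinetically at 1 cycle/s for 180 s, with calcium rises flagged as agonism.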
D1 PAM – potentiators of human D1 dopamine receptor; P21728; HEK293 TREx D1 cells, calcium flux, dopamine EC20 potentiation; AID 504651; potentiation, % at 10 µM; hit rate 0.036% among 360,000; in the data active = potentiation above about 30%
A number is an active result; – = inactive; ? = inconclusive; · = not tested or not shown. This is a sample that favours compounds with a hit; in the whole collection about 6% have one here.

SMILES	D1 antagonist	D3 ag	DRD3 antagonist	D1 ag	D1 PAM
Cc1ccc(CNC(=O)C2CCC(CNS(=O)(=O)c3ccc4c(c3)CCCC(=O)N4)CC2)cc1 (centres undefined)	–	–	·	–	–
CCOc1ccccc1N1CCN(Cc2ccc(Br)s2)CC1	–	–	-95.1	–	–
CC(C)Cc1nc2c(nnn2Cc2ccccc2F)c(=O)[nH]1	–	–	–	–	–
O=c1cc(-c2ccccc2)nc(SCc2nc(-c3cccc(C(F)(F)F)c3)no2)[nH]1	–	–	·	–	–
CN(C)c1ccc(NC2=C(Cl)C(=O)c3ccccc3C2=O)cc1	-65.7	–	-93.2	–	–
Cc1ccc(N(CC(=O)Nc2ccc3c(c2)OCCO3)S(C)(=O)=O)cc1	–	–	-89	–	–
O=C(Nc1cccc(C(F)(F)F)c1)c1cc(-c2ccc(Cl)cc2)on1	–	–	·	–	–
CCCCNC(=O)COC(=O)c1c2c(nc3ccccc13)/C(=C/c1cccs1)CC2	–	68.9	–	–	–
O=C(Nc1cccc(Br)c1)Oc1cccc2cccnc12	·	–	-83	·	·
CCOc1cc(C(=O)NN=C2CCCC2)cc(OCC)c1OCC	–	–	-50.8	–	–
Cc1cc(Cl)n2c(nc3ccccc32)c1C#N	–	–	-72.9	–	–
CC(=O)N1c2ccc(S(=O)(=O)N3CCC(C(=O)N4CCN(c5cc(Cl)ccc5C)CC4)CC3)cc2CC1C (centres undefined)	-33	–	–	–	–
Cc1ccsc1CN(C)CC(=O)NCC(=O)Nc1ccc(F)c(F)c1F	·	–	–	·	·
CCc1ccc(C(=O)c2cn(CC(=O)Nc3cc(OC)ccc3OC)c3nc(C)ccc3c2=O)cc1	-49	–	·	–	–
COc1ccc(CCNC(=O)CCCn2c(=O)c3ccccc3n(Cc3ccccc3C)c2=O)cc1OC	-33	–	·	–	–
CC1(Oc2ccccc2)CCN(Cc2csc3ccccc23)C1 (centres undefined)	·	–	-83	·	·
CC1(C)C=C(c2ccc(C=O)s2)CC(C)(C)N1C=O	-31.1	–	–	–	–
Cc1nc2ccc(C(=O)N3c4ccccc4N=C(c4ccc5c(c4)OCO5)C3C(=O)NCc3ccccc3)cc2[nH]1 (centres undefined)	·	–	–	·	·
O=C1C2CC=CCC2C(=O)N1c1ccc(N2CCN(c3ccccn3)CC2)c([N+](=O)[O-])c1 (centres undefined)	-36.1	–	–	–	–
COc1ccc(CCNC(=O)CN(C2CCCCC2)S(C)(=O)=O)cc1	–	–	–	–	–
Cc1cccc(C)c1NC(=O)CSc1n[nH]c(=O)n1C1CC1	·	–	–	·	·
CSc1nnc(C)c(=O)n1COC(=O)c1cc(Cl)ccc1[N+](=O)[O-]	–	–	–	–	–
Cc1cc(C(=O)N/N=C/C(Cl)=C/c2ccccc2)c(C)o1	-33	–	–	–	–
Cc1c(NS(=O)(=O)N2CCCC2)c(=O)n(-c2ccccc2)n1C	-52.5	–	–	–	–
CC1(C)C2CC[C@]1(C)C(=O)N(CCCCN1CCN(c3ccccn3)CC1)C2=O	–	80	–	–	–
SMILES	D1 antagonist	D3 ag	DRD3 antagonist	D1 ag	D1 PAM
O=C(O)[C@H](O)[C@@H](O)[C@H](O[C@@H]1O[C@H](CO)[C@H](O)[C@H](O)[C@H]1O)[C@H](O)CO	·	–	·	·	·
Cc1ccc(NC(=O)CN2CCCC2)cc1Br	–	–	-64.3	–	–
CCN(CC)c1ccc(N)cc1S(=O)(=O)Nc1ccc(OC)cc1	–	–	–	–	–
Cc1cc(C)c(/C=C(\C#N)C(N)=S)c(C)c1	–	–	–	–	–
O=C(CC1CCCC1)Nc1cccc(Br)c1	-38	–	–	–	–
CCn1c(SCC(=O)NCc2cccs2)nnc1-c1cccs1	-39	–	–	–	–
Cc1oc(-c2cccc(Cl)c2)nc1CS(=O)(=O)CC(=O)NCCN1CCOCC1	-33.4	–	–	–	–
COc1ccccc1C(=O)NC(=O)COC(=O)c1cccc(OC(F)F)c1	–	–	–	–	–
Cc1cn2c(=O)cc(COC(=O)c3ccc(NC(=O)c4ccc(C(C)(C)C)cc4)cc3)nc2s1	–	–	·	–	–
O=Cc1c(NCc2ccc(Cl)cc2)c2ccccc2[nH]c1=O	-37	–	–	–	–
N#CCCN(Cc1ccccc1)C(=S)Nc1ccc(F)cc1	–	–	–	–	–
C[C@H](CO)N1C[C@H](C)[C@@H](CN(C)C(=O)NC2CCCCC2)Oc2c(NS(=O)(=O)c3ccccc3)cccc2C1=O	·	–	–	·	·
CCN(CC)S(=O)(=O)c1cc(C(=O)Nc2cc(S(=O)(=O)N3CCOCC3)ccc2N2CCN(C)CC2)ccc1C	·	–	–	·	·
O=C(O)CSCCC(=O)Nc1ccc(F)cc1	–	41	–	–	–
Cc1cc(Br)ccc1OCCCCNCCO	–	–	-60	–	–
CC1CCCCC1NC(=O)/C(C#N)=C/c1ccc2c(c1)OCCO2 (centres undefined)	–	–	–	–	–
O=C(CCSCCc1ccccn1)Nc1ccccn1	–	–	–	–	–
Cc1ccc(Cn2nc(C)c(NC(=O)CSc3nc4c(c(C(F)(F)F)n3)CCc3ccccc3-4)c2C)cc1	-86	–	–	–	–
COc1ccc(OC)c(NC(=O)Nc2ccc(Cl)cc2)c1	-43	–	?	–	–
Cc1nc2cccnc2n1-c1cccc(C(=O)N2CCN(c3ccc(Cl)cc3)CC2)c1	–	–	·	–	–
Cc1ccc(S[C@@H](CCN2CC[C@H](O)CCC2=O)c2ccccc2)cc1	-31	–	–	–	–
CN(CCOC(=O)c1ccccc1)Cc1ccccc1	–	–	?	–	–
COc1ccc(/C=N/NC(=O)C(C)n2nnc3ccccc32)cc1OC (centres undefined)	-74	–	–	–	–
COC(=O)c1c(C)oc2ccc(N(C(C)=O)S(=O)(=O)c3ccccc3)cc12	-66	–	–	–	–
O=C1C=C(c2ccc(OC(F)(F)F)cc2)C[C@@H](c2ccc(F)cc2)C1	–	–	–	–	–
SMILES	D1 antagonist	D3 ag	DRD3 antagonist	D1 ag	D1 PAM
Cc1cc(=O)oc2cc(OC(=O)c3cncc(Br)c3)ccc12	-44.7	–	–	–	–
CCSc1nc2ccccc2c(OCc2ccccc2Cl)c1C(=O)OC	–	–	·	–	–
CN(Cc1ccc(F)cc1)Cc1nc(-c2cnccn2)no1	–	–	–	–	–
Cc1ccc(NC(=O)C(NS(=O)(=O)c2ccc3c(c2)CCC(=O)N3)c2ccccc2)cc1C (centres undefined)	–	–	·	–	–
CCc1nnc(NC(=O)c2nc(S(=O)(=O)Cc3ccccc3)ncc2Cl)s1	–	–	–	–	–
c1ccc(C(O[C@H]2CCCN(CCc3ccc4c(c3)OCO4)C2)c2ccccc2)cc1	·	–	·	·	·
CN(Cc1ccccc1Br)C(=O)CN1C(=O)NC2(CCCCCC2)C1=O	-76	–	–	–	–
